From PubChem BioAssay AID1159580 (chemical genetic matrix, 2015)
Where “and” joins values, the source holds several entries; their conditions need not be identical. Equal entries are not always repeated. Hit rate of the full screen: of about 5,500 compounds, about 2,000 (36%) were called active. Not shown: some 18% with an inconclusive outcome. Rule as the data show it: active = normalized growth mostly below about 0.91 (no sharp cut-off); inconclusive = no clear call, values can overlap the other calls; inactive = mostly above about 0.92. The list shows a part of the results.

Assay: chemical genetic growth profiling, strain panel (AID 1159580);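 also: tested at 20 µM; growth read once vehicle control cultures reached saturation at 30 °C; 1 = growth at the plate median or of vehicle wells; lower values mean less growth of the strain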
Conditions: S. cerevisiae deletion strains, growth OD

Measured: normalized growth

CCC1(C)CC(=O)NC1=O (stereo not given)
inactive: locus YAL013W, strain DEP1, hits give low values 1.01 and 1.05 | locus YAL021C, strain ccr4, hits give low values 0.987 | locus YAL026C, strain drs2, hits give low values 0.986 | locus YAL030W, strain snc1, hits give low values 0.954 | locus YAL040C, strain CLN3, hits give low values 0.994 | locus YBL061C, strain skt5, hits give low values 0.993 | locus YBR009C, strain hhf1, hits give low values 0.97 | locus YBR021W, strain FUR4, hits give low values 1.01 | locus YBR023C, strain chs3, hits give low values 0.958 | locus YBR171W, strain sec66, hits give low values 0.983 | locus YBR229C, strain ROT2, hits give low values 1.01 | locus YBR231C, strain swc5, hits give low values 0.991 | locus YBR279W, strain paf1, hits give low values 0.973 | locus YCL011C, strain gbp2, hits give low values 0.992 | locus YCL016C, strain dcc1, hits give low values 0.986 | locus YCL029C, strain bik1, hits give low values 1.02 | locus YCL061C, strain MRC1 (second series), hits give low values 1.01 | locus YCL069W, strain vba3, hits give low values 0.977 | locus YCR088W, strain abp1, hits give low values 0.974 | locus YDL005C, strain med2, hits give low values 0.974 | locus YDL035C, strain GPR1, hits give low values 0.999 | locus YDL040C, strain nat1, hits give low values 0.995 | locus YDL074C, strain BRE1, hits give low values 0.977 | locus YDL101C, strain DUN1, hits give low values 1.01 | locus YDL134C, strain PPH21, hits give low values 1.02 | locus YDL185W, strain tfp1, hits give low values 1.02 | locus YDL192W, strain arf1, hits give low values 1.02 | locus YDR001C, strain nth1, hits give low values 0.964 | locus YDR069C, strain doa4, hits give low values 0.991 | locus YDR101C, strain arx1, hits give low values 1.04 | locus YDR137W, strain rgp1, hits give low values 0.979 | locus YDR150W, strain NUM1, hits give low values 1.01 | locus YDR159W, strain sac3, hits give low values 0.986 | locus YDR162C, strain NBP2, hits give low values 1.02 | locus YDR195W, strain ref2 0.953 | locus YDR297W, strain sur2, hits give low values 0.981 | locus YDR318W, strain mcm21, hits give low values 1.01 | locus YDR334W, strain swr1, hits give low values 0.952 | locus YDR335W, strain msn5, hits give low values 0.969 | locus YDR363W, strain ESC2, hits give low values 1.02 | locus YDR388W, hits give low values 1.02 | locus YDR392W, strain spt3, hits give low values 0.962 | locus YDR502C, strain sam2, hits give low values 1.01 | locus YEL003W, strain gim4, hits give low values 0.978 | locus YEL037C, strain rad23, hits give low values 0.975 | locus YEL061C, strain CIN8 (second series), hits give low values 0.982 | locus YEL061C, strain CIN8, hits give low values 1.01 | locus YER002W, strain NOP16, hits give low values 1.01 | locus YER015W, strain faa2, hits give low values 0.96 | locus YER016W, strain bim1, hits give low values 0.981 | locus YER110C, hits give low values 1.02 | locus YER111C, strain swi4, hits give low values 0.983 | locus YER155C, strain BEM2 (second series), hits give low values 0.973 | locus YER155C, strain BEM2, hits give low values 0.999 | locus YER167W, strain BCK2, hits give low values 1.01 | locus YFR010W, strain ubp6, hits give low values 0.974 | locus YGL078C, strain dbp3, hits give low values 1.01 | locus YGL086W, strain mad1, hits give low values 1.01 | locus YGL167C, strain pmr1, hits give low values 0.982 | locus YGL173C, strain kem1, hits give low values 0.98 | locus YGL227W, strain vid30, hits give low values 0.985 | locus YGL240W, strain doc1, hits give low values 0.971 | locus YGL248W, strain PDE1, hits give low values 1 | locus YGL253W, strain hxk2, hits give low values 0.981 | locus YGR078C, strain PAC10, hits give low values 1 and 0.997 | locus YGR135W, strain pre9, hits give low values 1.02 | locus YGR229C, strain SMI1, hits give low values 1.01 and 1.03 | locus YGR252W, strain gcn5, hits give low values 0.98 | locus YHR013C, strain ard1, hits give low values 0.94 | locus YHR027C, strain rpn1, hits give low values 0.978 | locus YHR030C, strain SLT2, hits give low values 1.01 and 0.972 | locus YHR079C, strain IRE1 (second series), hits give low values 1.02 | locus YHR079C, strain IRE1, hits give low values 0.978 | locus YHR094C, strain hxt1, hits give low values 1.02 | locus YHR129C, strain ARP1, hits give low values 1 | locus YHR142W, strain chs7, hits give low values 0.967 | locus YHR200W, strain rpn10, hits give low values 1.02 | locus YIL066C, strain RNR3, hits give low values 1.01 | locus YIL073C, strain SPO22, hits give low values 1.06 | locus YIL125W, strain kgd1, hits give low values 1.01 | locus YIR030C, strain dcg1, hits give low values 1.02 | locus YJL092W, strain hpr5, hits give low values 0.974 | locus YJL095W, strain BCK1 (second series), hits give low values 0.982 | locus YJL095W, strain BCK1, hits give low values 0.989 and 0.973 | locus YJL115W, strain asf1, hits give low values 0.959 | locus YJL129C, strain trk1, hits give low values 0.943 | locus YJL134W, strain LCB3, hits give low values 1.01 | locus YJL154C, strain vps35, hits give low values 0.971 | locus YJL164C, strain tpk1, hits give low values 0.974 | locus YJL166W, strain qcr8, hits give low values 0.974 | locus YJL168C, strain set2, hits give low values 1.01 | locus YJL187C, strain SWE1 (second series), hits give low values 1.01 | locus YJL187C, strain SWE1, hits give low values 0.98 | locus YJR043C, strain POL32, hits give low values 1.02 | locus YJR066W, strain TOR1, hits give low values 0.95
